In PubChem BioAssay (Tox21):
A number with no mark means an inactive call. Results filed as inconclusive are left out. Entries that show only a call come without a potency. Activity calls are given as the source filed them. Unless noted, the call rests on the fitted dose curve; in most records, active means well fitted curve in the direction sought with a large enough effect in the repeat runs; inconclusive means weak or mixed curves; inactive means no such curve, though single readings can be large; an effect the other way counts as inactive or inconclusive.

Columns and labels:
[1] = qHTS assay for small molecule agonists of the p53 signaling pathway (AID 651631; calls by dose curve; further: nearly all actives have a fitted effect of over 15% in size; further: potency means the concentration at half of the fitted maximal effect)
How it was run: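 Fluorescence intensity from cleaved LiveBLAzer B/G substrate (2 h, room temperature) served as the signal. Beforehand, HCT-116 reporter cells bearing p53 response elements were treated 16 h at 37 °C with DMSO-dissolved compounds.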

[2] = qHTS assay for small molecules that induce genotoxicity in human embryonic kidney cells expressing luciferase-tagged ATAD5 (AID 651632); further: nearly all actives have a fitted effect of over 15% in size
How it was run: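 HEK293T cells carrying a luciferase reporter tagged to ATAD5 were exposed to compound or DMSO vehicle for 16 hr at 37C, 5% CO2. Amplite was added, and after 30 min at room temperature luciferase activity was read as a marker of ATAD5 induction.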

[3] = qHTS assay for small molecule agonists of the p53 signaling pathway - cell viability (AID 651633; calls by dose curve; further: nearly all actives have a fitted effect of over 30% in size; further: potency means the concentration at half of the fitted maximal effect)
How it was run: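 p53RE-bla cells, seeded at 4,000 per well and rested 5 h at 37 C/5% CO2, received compounds in DMSO for 16 h at 37 C. CellTiter-Glo was then added, and luminescence was read after 30 min at room temperature to gauge cytotoxicity.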

[4] = qHTS assay for small molecules that induce genotoxicity in human embryonic kidney cells expressing luciferase-tagged ATAD5 - cell viability (AID 651634; calls by dose curve; further: nearly all actives have a fitted effect of over 25% in size)
How it was run: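 HEK293T cells expressing luciferase-tagged ATAD5 were exposed to compound or DMSO for 15.5 hr at 37C, 5% CO2. Viability was then read as live-cell protease activity by CellTiter-Fluor fluorescence after 30 min at 37C.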

[5] = qHTS assay for small molecule disruptors of the mitochondrial membrane potential - cell viability (AID 720634; calls by dose curve;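 further: human HepG2 liver cancer cells; series mostly up to about 83 µM; nearly all actives have a fitted effect of over 20% in size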)
How it was run: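 HepG2 cells seeded overnight at 37 C, then exposed to compound or DMSO for 1 hr at 37 C, 5% CO2. m-MPI dye added, then CellTiter-Glo for 30 min at room temperature; viability read as ATP luminescence.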

[6] = qHTS assay to test for compound auto fluorescence at 590 nm (red) in HepG2 cells (AID 720674)
How it was run: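 Intrinsic compound fluorescence in the red window (Ex/Em 540/590 nm) is measured in attached HepG2 cells exposed for 1 hr, DMSO vehicle as baseline, benchmarked to Rose Bengal sodium.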

[7] = qHTS assay to test for compound auto fluorescence at 535 nm (green) in HepG2 cells (AID 720675)
[8] = qHTS assay to test for compound auto fluorescence at 460 nm (blue) in HEK293 cells (AID 720678)
How it was run: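 Measured: blue fluorescence (Ex 405/Em 460 nm) of compound-treated HEK293 cells, incubated overnight at 37C with 5% CO2 and scaled to triamterene equivalents.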

[9] = qHTS assay to test for compound auto fluorescence at 590 nm (red) in HEK293 cells (AID 720679)
How it was run: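 Using HEK293 cells at 2,000 per well, the screen added 23 nL of each compound after cell attachment and incubated overnight (37C, 5% CO2). The plate reader then captured red-label fluorescence, Ex/Em 540/590nm.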

[10] = qHTS assay for small molecule disruptors of the mitochondrial membrane potential (AID 720635); further: potency means the concentration at half of the fitted maximal effect
How it was run: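 HepG2 cells (2,000/well) attached overnight at 37C, then took compound for 1 hr at 37C, 5% CO2. Mito-MPS dye was added for 30 min; fluorescence was read at 490/535 nm (monomers) and 540/590 nm (aggregates).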

Compound	Potency [1]	Potency [2]	Potency [3]	Potency [4]	Potency [5]	outcome [6]	outcome [7]	Potency [8]	outcome [9]	Potency [10]	fluorescence, % of fluorescein control [7]	fluorescence, % of fluorescent control [9]	fluorescence, relative to Rose Bengal [6]	fluorescence, % of triamterene [8]
COc1cc(O)cc(O)c1	inactive	inactive	inactive	inactive	inactive	inactive	inactive	inactive	inactive	–	–	–	–	–
O=[N+]([O-])c1ccc(CCO)cc1	inactive	inactive	inactive	inactive	inactive	inactive	inactive	–	inactive	–	–	–	–	–
C=C(C)C(=O)NCCCN(C)C	inactive	inactive	inactive	inactive	inactive	inactive	–	inactive	–	–	–	–	–	–
NC(=O)CCCCC1CCSS1 (configuration not stated)	inactive	inactive	inactive	inactive	inactive	inactive	inactive	inactive	–	–	–	–	–	–
COc1cccc(Br)c1	inactive	inactive	inactive	inactive	inactive	–	–	inactive	–	inactive	–	–	–	–
C=C(C)C(=O)OCCC(C)OC(=O)C(=C)C (configuration not stated)	inactive	inactive	inactive	inactive	inactive	inactive	inactive	–	inactive	–	–	–	–	–
OCC(O)[C@@H](O)[C@H](O)[C@H](O)CO[C@H]1O[C@H](CO)[C@@H](O)[C@H](O)[C@H]1O (some centres not stated)	inactive	inactive	inactive	inactive	inactive	inactive	inactive	inactive	inactive	–	–	–	–	–
C[C@H]1O[C@@H](n2cc(F)c(=O)[nH]c2=O)[C@H](O)[C@@H]1O	21.1 µM (active)	inactive	8.41 µM (active)	inactive	inactive	inactive	inactive	inactive	inactive	–	–	–	–	–
CO[Si](OC)(OC)OC	inactive	inactive	inactive	inactive	inactive	inactive	inactive	inactive	inactive	–	–	–	–	–
CCCCNc1ccccc1	inactive	inactive	inactive	inactive	inactive	inactive	inactive	inactive	–	–	–	–	–	–
CCC(=O)Nc1cccc(N)c1	inactive	inactive	inactive	inactive	inactive	inactive	inactive	inactive	inactive	–	–	–	–	–
Cc1nccn1CC1CCc2c(c3ccccc3n2C)C1=O (configuration not stated)	inactive	inactive	inactive	inactive	inactive	–	inactive	inactive	inactive	inactive	–	–	–	–
C#CC(C)(O)CC(C)C (configuration not stated)	inactive	inactive	inactive	inactive	inactive	–	inactive	inactive	inactive	inactive	–	–	–	–
COc1cc(C(=O)N2CCOCC2)cc(OC)c1OC	inactive	inactive	inactive	inactive	inactive	–	inactive	inactive	inactive	inactive	–	–	–	–
NCCN1CCNC1=O	inactive	inactive	inactive	inactive	inactive	inactive	inactive	inactive	inactive	–	–	–	–	–
O=C(O)CCNC(=O)c1ccc(N=Nc2ccc(O)c(C(=O)O)c2)cc1	inactive	inactive	inactive	inactive	inactive	inactive	inactive	–	inactive	–	–	–	–	–
COCCOC(=O)CC#N	inactive	inactive	inactive	inactive	inactive	inactive	inactive	inactive	inactive	–	–	–	–	–
CC(C)N1C(=O)c2ccccc2C1=O	inactive	inactive	inactive	inactive	inactive	–	inactive	inactive	inactive	inactive	–	–	–	–
COC[C@H](c1ccc(C(F)(F)F)cc1)N1CCN(C2(C)CCN(C(=O)c3c(C)ncnc3C)CC2)C[C@H]1C	inactive	inactive	inactive	inactive	inactive	inactive	inactive	inactive	–	–	–	–	–	–

Compound	Potency [1]	Potency [2]	Potency [3]	Potency [4]	Potency [5]	outcome [6]	outcome [7]	Potency [8]	outcome [9]	Potency [10]	fluorescence, % of fluorescein control [7]	fluorescence, % of fluorescent control [9]	fluorescence, relative to Rose Bengal [6]	fluorescence, % of triamterene [8]
C=CC(=O)OCCCCCC	inactive	inactive	inactive	inactive	inactive	inactive	inactive	inactive	inactive	–	–	–	–	–
CCCC(C)CO (configuration not stated)	inactive	inactive	inactive	inactive	inactive	inactive	inactive	inactive	inactive	–	–	–	–	–
Cc1ncc(CSSCc2cnc(C)c(O)c2CO)c(CO)c1O	inactive	inactive	inactive	inactive	inactive	inactive	inactive	inactive	inactive	–	–	–	–	–
Cc1ccccc1C(=O)O	inactive	–	inactive	inactive	inactive	–	inactive	inactive	inactive	inactive	–	–	–	–
O=C(O)C(O)[C@H](O)[C@@H](O)[C@H](O)[C@H](O)CO (some centres not stated)	inactive	–	inactive	inactive	–	–	inactive	–	inactive	–	–	–	–	–
CC(C)[C@H](N)C(=O)OCCOCn1cnc2c(=O)[nH]c(N)nc21	inactive	–	inactive	inactive	inactive	–	inactive	inactive	inactive	–	–	–	–	–
CC(C)(C)N(CCO)CCO	–	inactive	inactive	inactive	inactive	inactive	inactive	inactive	–	inactive	–	–	–	–
CC(C)(O)c1ccccc1	inactive	–	inactive	inactive	inactive	inactive	inactive	inactive	inactive	–	–	–	–	–
C=C(C)C(=O)NCCC[N+](C)(C)C	inactive	–	inactive	inactive	inactive	inactive	inactive	inactive	inactive	inactive	–	–	–	–
COc1ccc(N=[N+]([O-])c2ccc(OC)cc2)cc1	inactive	–	inactive	inactive	–	inactive	inactive	inactive	inactive	27 µM (active)	–	–	–	–
c1ccc(SCCSc2ccccc2)cc1	inactive	–	inactive	inactive	inactive	–	–	inactive	inactive	–	–	–	–	–
O=C(O)c1cccc(C(=O)O)n1	–	inactive	inactive	inactive	inactive	inactive	inactive	inactive	inactive	inactive	–	–	–	–
NS(=O)(=O)c1cc2c(cc1C(F)(F)F)NC(Cc1ccccc1)NS2(=O)=O (configuration not stated)	inactive	inactive	inactive	inactive	inactive	–	–	–	–	–	-0.0381% [at 18.6 µM]	0.307% [at 18.6 µM]	–	–
C#CC(O)CCCCC (configuration not stated)	inactive	–	inactive	inactive	inactive	inactive	inactive	inactive	inactive	–	–	–	–	–
C[C@H](O)C(=O)Nc1c(I)c(C(=O)NC(CO)CO)c(I)c(C(=O)NC(CO)CO)c1I	inactive	inactive	inactive	inactive	inactive	–	–	–	–	–	–	0.0561% [at 18.6 µM]	0.0368% [at 18.6 µM]	-0.0154% [at 18.6 µM]
Cc1nc(-c2ccc(OCC(C)C)c(C#N)c2)sc1C(=O)O	inactive	–	inactive	inactive	–	inactive	inactive	inactive	–	–	–	–	–	–
c1ccc2cnncc2c1	inactive	–	inactive	inactive	inactive	–	inactive	–	inactive	inactive	–	–	–	–
C[N+](C)(C)CC[N+]1(C)Cc2c(Cl)c(Cl)c(Cl)c(Cl)c2C1	–	inactive	inactive	inactive	inactive	inactive	inactive	inactive	inactive	inactive	–	–	–	–
COC(=O)[C@H]1[C@H]2C[C@@H]3c4[nH]c5cc(OC)ccc5c4CCN3C[C@H]2C[C@@H](OC(=O)COc2ccc(OC)cc2)[C@@H]1OC	inactive	inactive	inactive	inactive	inactive	inactive	–	–	inactive	–	–	–	–	–

Compound	Potency [1]	Potency [2]	Potency [3]	Potency [4]	Potency [5]	outcome [6]	outcome [7]	Potency [8]	outcome [9]	Potency [10]	fluorescence, % of fluorescein control [7]	fluorescence, % of fluorescent control [9]	fluorescence, relative to Rose Bengal [6]	fluorescence, % of triamterene [8]
CC(C)c1cccc(O)c1	–	inactive	inactive	inactive	inactive	inactive	inactive	inactive	inactive	64.4 µM (active)	–	–	–	–
CC12CCC(CC1=O)C2(C)C (configuration not stated)	–	inactive	inactive	inactive	inactive	inactive	–	–	–	inactive	–	–	–	–
NC(CS)C(=O)O (configuration not stated)	inactive	–	inactive	inactive	inactive	inactive	inactive	inactive	inactive	inactive	–	–	–	–
COc1cc(CCC(C)=O)ccc1O	inactive	–	inactive	inactive	inactive	inactive	inactive	inactive	inactive	–	–	–	–	–
N#CC1(O)CCCCC1	inactive	inactive	inactive	inactive	inactive	–	–	inactive	inactive	–	–	–	–	–
CCCCCCCCC=O	inactive	–	inactive	inactive	inactive	–	inactive	–	–	–	–	–	–	–
Cc1ccc(Nc2ccc(O)c3c2C(=O)c2ccccc2C3=O)cc1	inactive	inactive	inactive	inactive	–	inactive	inactive	inactive	inactive	–	–	–	–	–
NS(=O)(=O)c1cc2c(cc1Cl)NC(CSCc1ccccc1)=NS2(=O)=O	inactive	inactive	inactive	inactive	inactive	–	–	–	–	–	0.0219% [at 18.6 µM]	-0.0194% [at 18.6 µM]	–	-0.0281% [at 18.6 µM]
CCO[Si](CCCN=C=O)(OCC)OCC	inactive	inactive	inactive	inactive	–	–	inactive	inactive	–	–	–	–	–	–
CCOC(=O)[C@H](CCc1ccccc1)N[C@@H](C)C(=O)N1CCC[C@H]1C(=O)O	inactive	–	inactive	inactive	inactive	inactive	inactive	inactive	inactive	inactive	–	–	–	–
NS(=O)(=O)c1cc(C2(O)NC(=O)c3ccccc32)ccc1Cl (configuration not stated)	inactive	–	inactive	inactive	inactive	–	–	–	–	–	–	0.0283% [at 18.6 µM]	-0.645% [at 18.6 µM]	-0.0194% [at 18.6 µM]
NC1CCN(c2cccc(Cl)n2)CC1	inactive	–	inactive	inactive	inactive	inactive	inactive	inactive	inactive	inactive	–	–	–	–
C=C[Si](OC)(OC)OC	–	inactive	inactive	inactive	inactive	inactive	inactive	inactive	–	inactive	–	–	–	–
CC(O)CN(CCCN(C)C)CCCN(C)C (configuration not stated)	inactive	–	inactive	inactive	inactive	inactive	inactive	inactive	inactive	inactive	–	–	–	–
COC(=O)c1ccc(C(=O)OC)c(C(=O)OC)c1	–	inactive	inactive	inactive	inactive	inactive	inactive	inactive	–	inactive	–	–	–	–
CO	inactive	–	inactive	inactive	–	inactive	inactive	inactive	inactive	–	–	–	–	–
C=C(C)[C@H]1CC=C(C)CC1	inactive	inactive	inactive	inactive	–	inactive	inactive	inactive	inactive	–	–	–	–	–
O=C1C(CCS(=O)c2ccccc2)C(=O)N(c2ccccc2)N1c1ccccc1 (configuration not stated)	inactive	–	inactive	inactive	inactive	–	–	–	–	inactive	-0.114% [at 18.6 µM]	–	-0.0311% [at 18.6 µM]	-0.0077% [at 18.6 µM]
